# Sampled rows, rich in hits. Any-hit rate of the full collection: about 10%.
# GLS inhibitor – inhibitors of human glutaminase (GLS); Potency, µM (series often up to 45.5 µM), without a hit: at the highest dose activity change, negative = inhibition, actives largely listed as inhibitors; 410,000 tested, 0.21% active; GLS enzymatic activity, qHTS titration; O94925; also: % is scaled to controls: 0 for no effect and ±100 for the full control effect
#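 hKGA in 45 mM KH2PO4 pH 8.2, 0.02% Tween-20 with pin-transferred compounds; 1 mM L-glutamine (stock) plus glutamate oxidase/HRP/Amplex Red coupling added. Fluorescence read initially and after 30 min at RT.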
# JMJD2A Tudor inh – inhibitors of human JMJD2A Tudor domain; AlphaScreen JMJD2A-Tudor / H3K4me3 peptide binding; Potency, µM (highest dose often 114 µM), for inactives: at the top dose activity change, negative = inhibition, hits mostly inhibitors; 390,000 tested, 4.4% active; also: % is scaled to controls: 0 for no effect and ±100 for the full control effect; nearly all actives have a fitted effect of over 50% in size
# BAZ2B inh – blocks human BAZ2B | 360,000 tested, 4.4% active | AID 504333 | Potency, µM (top dose mostly 114 µM), for the others: at the highest dose activity change, negative = inhibition, hits mostly inhibitors | Q9UIF8 | AlphaScreen BAZ2B-H3K14Ac peptide displacement; also: % is scaled to controls: 0 for no effect and ±100 for the full control effect; nearly all actives have a fitted effect of over 60% in size
#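 AlphaScreen displacement of biotin-H3(5-23)K14Ac peptide (50 nM final) from BAZ2B (50 nM final) in PBS pH 7.4, 0.01% Tween-20; complex preformed 30 min RT, then compounds (top 110 uM) 30 min RT, beads 20 min dark.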
# G9a block – inhibitors of human histone lysine methyltransferase G9a; G9a H3K9 monomethylation, AlphaScreen, 2 h; Potency, µM (doses to about 102 µM), inactives show at the top dose activity, negative = inhibition, actives largely listed as inhibitors; 350,000 tested, 8.8% active; also: % is scaled to controls: 0 for no effect and ±100 for the full control effect; nearly all actives have a fitted effect of over 75% in size
#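 Quantitative HTS format: methyltransferase activity on a biotin-tagged H3K9 peptide is measured by AlphaScreen, using a rabbit anti-monomethyl-H3K9 antibody with streptavidin donor and anti-IgG acceptor beads. Final levels are 20 nM enzyme, 500 nM peptide, 20 uM SAM; 2 h RT.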
# HP1b binding inh – HP1-beta chromodomain-methylated histone interaction inhibition. AID 540317. P83916. 390,000 tested, 0.56% active. Potency, µM (series often up to 114 µM), without a hit: at the highest dose activity change, negative = inhibition, actives largely listed as inhibitors. AlphaScreen HP1-beta / biotin-H3K9me3 peptide binding; also: nearly all actives have a fitted effect of over 70% in size
#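 HP1-beta protein (50 nM final) preincubated 30 min at room temperature with biotinylated H3(1-18)K9me3 peptide (50 nM) in PBS pH 7.4, 0.01% Tween-20, then compound added for 30 min. AlphaScreen streptavidin donor/nickel chelate acceptor beads (10 ug/mL final), 30 min dark, luminescence read.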
# The depositor's hits bear a star; ? = inconclusive; . = no result shown; [ ] = dose if it differs, or a comment. Calls follow the shape of the dose curve; as a rule, active = well fitted curve in the direction sought with a large enough effect; inconclusive = small, poorly fitted or top-dose-only effect, or another doubt; inactive = no such curve, though single readings can be large; an effect the other way counts as inactive or inconclusive. Potency is read from the fitted curve at half-maximal effect.
SMILES,GLS inhibitor,JMJD2A Tudor inh,BAZ2B inh,G9a block,HP1b binding inh
CCC(=O)Nc1ccc(CC)cc1-c1nc2ccccc2n(CC(=O)Nc2cccc(Cl)c2)c1=O,-8%,-14%,3%,-8%[59 µM],31%
COc1ccc2c(c1)CC/C(=C/c1cc(OC)c(OC)c(OC)c1)C2=O,0%,-20%,-35%,-32%[59 µM],29%
Cc1cccc(C(=O)Nc2nnc(-c3ccco3)o2)c1,-4%,?,45µM*,5%,35%
COc1ccc(N/C(C)=C/C(=O)c2ccccc2)cc1,-6%,?,?,?,?
COc1ccc(Cn2nnnc2C(c2ccccn2)N2CCN(c3ccc(O)cc3)CC2)cc1 (stereo not drawn),.,32µM*,.,.,?
COc1ccc2nc(C)cc(SCC(NC(C)=O)C(=O)OC(C)C)c2c1 (stereo not drawn),-1%,-6%,-2%,40µM*,49%
CCOC(=O)c1cccc(NC(=O)c2cc3c(Cl)nc4ccc(C)cc4c3s2)c1,2%,-2%,-5%,-24%[59 µM],33%
c1cc2c(cc1C1CCCCC1)c1c3n2CCN=C3CCC1,-6%,?,0%,?,-10%
COc1ccccc1-c1nnc(C2CCN(S(=O)(=O)c3ccc([N+](=O)[O-])cc3)CC2)o1,5%,-14%,?,.,2%
CCOc1cccc2sc(N(CCCN(C)C)C(=O)c3ccc(S(=O)(=O)N(C)CC4CCCO4)cc3)nc12 (stereo not drawn),-22%,-19%,-23%,-7%,9%
CN(C)c1ccc(N=Nc2ccc(S(=O)(=O)O)cc2)c2ccccc12,20%,35µM*,10µM*,11µM*,?
O=C(NCc1ccccc1)c1cnc(N2CCCCC2)c2ccccc12,1%,10%,28%,23%[59 µM],27%[57 µM]
O=C(O)CC12CSc3[nH]c(=O)sc3C1c1ccccc1OC2=O (stereo not drawn),.,.,-6%,50µM*,.
CC1(C(=O)NS(=O)(=O)c2ccc3ccccc3c2)CCN1C(=O)Cc1ccc(Cl)cc1Cl (stereo not drawn),4%,.,.,.,.
COCCn1c(=S)[nH]c2cc(OC)c(OC)cc2c1=O,-2%,89µM*,-7%,?,19%
CCN(C(=O)COC(=O)c1ccccc1NCc1ccco1)c1c(N)n(Cc2ccccc2)c(=O)[nH]c1=O,4%,-11%,.,.,17%
CCC(=O)Nc1ccc(-c2csc(NNC(C)=O)n2)cc1,-27%,-8%,-27%,14µM*,24%
COc1ccccc1OCC(=O)NNC(=S)NC(=O)c1ccco1,19%,79µM*,55%,?,4%
OC[C@@H]1CN(Cc2ccncc2)C[C@H](n2cnc3c(NC4CCCC4)ncnc32)O1,-1%,.,.,.,.
COCCNC(=O)c1nn(-c2ccc(C)cc2)c(=O)n(C)c1=O,-14%,-6%,-2%,4%[59 µM],-8%[57 µM]
COc1ccccc1NC(c1ccc(Cl)cc1)c1nnc(-c2cccc(F)c2)o1 (stereo not drawn),15%,-8%,-24%,-36%[59 µM],20%
O=C1CCCc2c1[nH]c1ccc(Cl)cc21,-20%,0%,-3%,22%[59 µM],32%
Cc1ccc(CN(Cc2ccc(C)o2)C(=S)NCC(=O)O)cc1,-14%,-14%,4%,?,8%
CCC(C)c1ccccc1OCCOCCN1CCCC1 (stereo not drawn),11%,2.5µM*,?,13µM*,?
COC(=O)c1ccc(NC2c3ncccc3C(=O)N2Cc2cccs2)cc1 (stereo not drawn),5%,-8%,-3%,?,24%
SMILES,GLS inhibitor,JMJD2A Tudor inh,BAZ2B inh,G9a block,HP1b binding inh
CCOC(=O)CSc1nnc(Cc2cc(=O)[nH]c(=O)[nH]2)n1-c1ccc(Cl)cc1,1%,?,-1%,50µM*,5%
Fc1cccc(F)c1/C=C/c1ccc2ccccc2n1,7%,82%,77%,?,202%
O=C(CNS(=O)(=O)c1c(Cl)cccc1Cl)OCC(=O)c1ccc[nH]1,-16%,-27%,79µM*,.,16%
COc1ccccc1C(=O)NC(=S)N1CCCc2ccccc21,1%,?,?,10µM*,-11%
O=S(=O)(O)c1ccc(SCc2ccccc2)nc1,-24%,89µM*,.,.,24%
COc1ccc(CCNCC(=O)Nc2ccc(C)c(Br)c2)cc1OC,-8%,50µM*,?,40µM*,?
Cc1cccc(CNC(=O)c2ccccc2NC(=O)C2=CSCCO2)c1,3%,-30%,2%,33%,11%
Cc1cccc(C)c1N1CCN(C(=O)Cn2cncn2)CC1,3%,?,-25%,18µM*,3%
CC1=NOC(=O)/C1=C/c1ccc(O)cc1,-15%,16µM*,50µM*,50µM*,41%
CCc1ccc2c(c1)C(NC(C)=O)C(=O)N2CCN1CCOCC1 (stereo not drawn),5µM*,10µM*,13µM*,28µM*,-18%[57 µM]
COc1cc(C(CCN2CCCC(C)C2)c2c(OC)cc(OC)c3c2OC(=O)CC3c2ccc(N(C)C)cc2)cc(OC)c1OC (stereo not drawn),4%,16µM*,14µM*,?,?
CCc1ccc2[nH]c(=O)c(C(c3nnnn3CCOC)N3CCN(c4ccc(F)cc4)CC3)cc2c1 (stereo not drawn),-3%,-25%[11.4 µM],?,?,-20%
CCCCCCOC(=O)C1(O)CC2OC1(C)n1c3ccccc3c3c4c(c5c6ccccc6n2c5c31)C(=O)NC4 (stereo not drawn),.,.,.,26%[2.33 µM],.
CCOc1ccc2nc(NC(=S)NCc3ccccc3)sc2c1,-2%,-15%,0%,7.1µM*,?
O=C(CCCN1CCN(c2ccccc2)CC1)c1ccc(F)cc1,24%,.,.,.,.
Cc1c2cnn(-c3ccccc3)c(=O)c2c(C)n1CCCC(=O)Nc1cccc(F)c1,-7%,-30%,-34%,-23%[59 µM],2%
NCc1csc(Nc2nncc3ccccc23)n1,8%,.,.,.,.
O=C(c1ccccc1)N1CCn2c1nc1ccccc12,-9%,56µM*,5%,-7%[0.501 µM],5%
Cc1cccc(Nc2nc(-c3cccs3)cs2)n1,24%,-23%,-32%,8.9µM*,-22%
COc1ccc2oc(=O)c(C(=O)NCCc3c(C)[nH]c4ccc(C)cc34)cc2c1,8%,?,25µM*,?,?
Cc1ccc(S(=O)(=O)c2c(Nc3ccc(C)c(C)c3)sc(C(=O)c3ccc4c(c3)OCO4)c2N)cc1,-13%,-35%,-10%,-1%[59 µM],16%[57 µM]
CC(C)c1ccc(NC2CCCN(C(=O)c3cccs3)C2)cc1 (stereo not drawn),-1%,-32%,?,50µM*,-9%
c1ccc(-c2nc3nonc3nc2-c2ccccc2)cc1,-1%,40µM*,28µM*,14µM*,?
COc1cccc(OC)c1C(=O)Nc1ccc(S(=O)(=O)Nc2nccc(C)n2)cc1,4%,-4%,3%[57.1 µM],-2%[59 µM],37%
O=C(CSc1nn(-c2ccc(F)cc2)c(=S)s1)N1CCN(C(=O)c2ccco2)CC1,3%,-25%,0%,-6%,36%
CC1=C(C(=O)OCc2ccccc2)C(c2ccccc2[N+](=O)[O-])NC(=O)N1C (stereo not drawn),0%,-11%,-38%,40µM*,20%
Nc1ncnc2c1ncn2[C@@H]1O[C@H](CNC(=O)[C@@H]2CCC(=O)N2)[C@@H](O)[C@H]1O,0%,-3%,.,.,32%
Nc1ccc(NC(=O)c2cc(Cl)ccc2O)c(Cl)c1,.,-23%,.,.,13%
